# HSF1 activator = increases HSF-1 driven luciferase reporter signal | NIH3T3-HGL HSF-1 luciferase reporter, MG132, 8 h; 100% = twice DMSO control signal | activation, % at 9 µM | 1.7% of 300,000 active;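 active = mean replicate activation of at least 50% with a set share of replicates each reaching 50%; inconclusive = only one of those two conditions met; inactive = mean below 50% and too few replicates reaching it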;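 note: 0% = median of the neutral control wells and 100% = twice that signal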
# GAA850 FXN act = activators of GAA850 frataxin (FXN) promoter | HEK293 lucGAA850 FXN promoter luciferase reporter, 24 h; percent of 10 µM SAHA response | activation, % at 6 µM | 0.56% of 360,000 active | AID 540364;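 active = activation above the average of all compounds screened plus 3 SD, cutoff fixed separately per campaign, cut at about 7.5% in these data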;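 note: 0% = DMSO wells and 100% = 10 µM SAHA wells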
# HSF1 inhib = HSF1 inhibition; NIH3T3-HGL HSE-luciferase, MG132-induced, luminescence 8 h; hits give low values; activity change, negative = inhibition, % at 7.5 µM (by protocol); 0.77% of 300,000 active; AID 2098;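 active = more than half of replicate wells show activity change below -50%, luminescence cut by over half; inconclusive = some wells, but at most half, below -50%; inactive = no replicate well below -50%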;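 note: luciferase reports HSF-1 transcriptional activity via heat shock element; 0% = median of DMSO wells and -100% = zero luminescence signal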
# NR0B1 inh = inhibits human nuclear receptor DAX1; P51843; 0.99% of 340,000 active; inhibition, % at 6.75 µM; HEK293 Gal4-DAX1 luciferase reporter, luminescence; AID 504766;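 active = inhibition above the mean over all tested compounds plus 3 SD, cut at about 4.2% in these data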;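 note: 0% = DAX1-transfected cells with DMSO and 100% = empty-vector control cells with DMSO; inhibition shows as a rise in luminescence from relieved DAX1 repression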
# Target sequence (P51843 207-470 limits assumed): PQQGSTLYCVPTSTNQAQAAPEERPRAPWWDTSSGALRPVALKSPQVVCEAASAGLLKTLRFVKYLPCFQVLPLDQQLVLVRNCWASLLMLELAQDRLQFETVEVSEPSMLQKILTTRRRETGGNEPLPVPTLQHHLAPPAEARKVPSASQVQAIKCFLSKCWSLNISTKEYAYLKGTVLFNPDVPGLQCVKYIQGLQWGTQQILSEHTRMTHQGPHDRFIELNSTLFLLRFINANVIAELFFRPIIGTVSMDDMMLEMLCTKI
# AHR act = activates the human aryl hydrocarbon receptor; P35869; AHR-responsive luciferase reporter cells, luminescence; activation, % at 5 µM; 2.5% of 320,000 active; in the data active = activation above about 47%;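 note: 0% = vehicle wells and 100% = reference agonist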
# * hit, by the source's call; ? = inconclusive; / = not tested or not shown. Compounds with a hit are over-represented: about 5.4% of the library has one in this group of screens.
SMILES,HSF1 activator,GAA850 FXN act,HSF1 inhib,NR0B1 inh,AHR act
Nc1ccc(Oc2cc(N)cc(Oc3ccccc3)c2)cc1,7,4,-5,4.6*,3
CC(C)[C@H](NS(=O)(=O)c1ccccc1)C(=O)Nc1ccccc1N1CCOCC1,/,-2,/,0,1
CCOC(=O)c1cnc2c(-c3ccccc3)cnn2c1C,42,3,14,1,0
Cn1cc([N+](=O)[O-])c(C(=O)Nc2sc3c(c2C#N)CCC3)n1,190*,-1,170,-1,20
CCOc1ccc(C2C(C#N)=C(N)Oc3cc(C)n(CCN(C)C)c(=O)c32)cc1OCC (centres undefined),5,-1,-3,0,-1
O=C(c1ccccc1)c1ccc2nc(-c3ccco3)c(-c3ccco3)nc2c1,89*,5,19,0,1
COc1cc(C(=O)Sc2ccc(Cl)cc2)cc(OC)c1OC,79*,0,60,1,1
Cc1cc(NC2CCCC2)n2ncc(-c3ccccc3)c2n1,-74,-8,-67*,-1,6
O=C1CCc2cc(NS(=O)(=O)c3cc(F)ccc3F)cc3c2N1CC3,0,2,-3,0,4
CC(C)(C)C1C/C(=C/c2ccccn2)C(=O)/C(=C/c2ccccn2)C1 (centres undefined),-31,-17,-34,-5,-3
CC(=O)Nc1ccc(S(=O)(=O)N2CCC(c3nc4ccc(C)cc4[nH]3)CC2)cc1,-8,1,-4,4.4*,2
COc1cccc(-c2c(NC(=O)c3ccco3)oc3ccccc3c2=O)c1,8,-1,4,2,3
COc1ccc(OCc2cc(C(=O)N3CCCC(CO)C3)no2)c2ccccc12 (centres undefined),49,5,38,1,50*
CCOc1ccc(OCCC(=O)OCC(=O)NCCc2ccc(S(N)(=O)=O)cc2)cc1,/,2,/,1,-1
Cn1c(Cn2c(=O)sc3ccccc32)nnc1SCC(=O)NC1CCCC1,-7,2,-6,5.2*,-1
Cc1ccc(S(=O)(=O)N2CCC(C(=O)Nc3cccnc3)CC2)cc1,/,2,/,5.4*,0
CC(=O)Nc1sc2c(c1C(c1cccc(Cl)c1)N1CCN(CCO)CC1)CCCC2 (centres undefined),30,-2,14,4.9*,1
O=C(/C=C/NNC(=O)c1ccccc1)c1ccc(Br)cc1,60*,1,24,3,3
Cc1ccc(N(CC(=O)NCCSCc2ccco2)S(=O)(=O)c2ccc(F)cc2)cc1,8,-2,11,-1,4
O=C(NN=Cc1ccc(Cl)cc1Cl)c1ccccc1,/,2,/,3,/
CSc1ccc(NC(=O)Nc2cc(C)ccn2)cc1,12,4,-6,2,-7
Cc1ccc(Cn2ncc(Cl)c(Cl)c2=O)cc1,37,2,26,1,2
COc1ccc(CNC(=O)c2ccc(Cn3cc(Cl)cn3)o2)cc1,39,1,4,0,14
CC[C@@]1(C(=O)OC)N[C@H](CN(C)C(C)=O)[C@@H]2C(=O)N(Cc3ccccc3)C(=O)[C@@H]21,/,1,/,0,-1
Cc1cccc(Nc2nc3ccccc3n3nnnc23)c1,2,3,-10,0,30
SMILES,HSF1 activator,GAA850 FXN act,HSF1 inhib,NR0B1 inh,AHR act
Cc1cc(C)c2sc(NC(=O)CN3C(=O)CCC3=O)nc2c1,-1,1,3,5.1*,5
CCCn1nc(NC(C)=O)c2cc3cccc(C)c3nc21,17,2,-10,0,48*
CC(=O)c1cccc(NC(=O)C2Cc3c(-c4ccc(Cl)cc4)ccnc3O2)c1 (centres undefined),/,0,/,/,/
O=C(Nc1cccc(-c2ccc(N3CCOCC3)nn2)c1)c1ccc(Cl)cc1,25,2,10,0,9
Cn1c(SCC(=O)N2CCCCCC2)nc2c(c1=O)SCC2,9,-1,-2,0,1
O=C(Nn1cnnc1)c1ccc(Cl)c(Cl)c1,-11,0,0,6.2*,1
CC1(C(=O)NCCc2c[nH]c3ccccc23)CCN1Cc1csc2ccccc12 (centres undefined),/,-2,/,/,/
CC1Oc2ccccc2OC1(O)c1ccc2ccccc2n1 (centres undefined),3,0,-5,-2,51*
CC(C)(C)c1ccc(C(=O)Nc2ccc(F)cc2)s1,78*,4,34,3,1
O=C(Nc1ccc2c(c1)OCO2)c1cccc(Cl)c1,31,1,24,3,49*
COc1ccc(NS(=O)(=O)c2cccc3cccnc23)cc1,1,2,0,0,-11
CCc1ccccc1NCC(=O)Nc1ccc(Cl)c(C(F)(F)F)c1,58*,-1,26,1,1
CC(OC(=O)c1ccc(S(=O)(=O)N2CCCCC2)cc1)C(=O)Nc1ccc(C(N)=O)cc1 (centres undefined),/,1,/,-1,0
COc1ccc(F)cc1S(=O)(=O)N1CCc2ccccc2C1,/,0,/,1,/
CC1CC(C)CN(C(=O)c2ccc3c(c2)N(Cc2ccccc2)CCS3)C1 (centres undefined),64*,1,35,-2,5
Cc1ccccc1CNS(=O)(=O)c1csc(C(N)=O)c1,-9,-2,-1,0,0
CNc1ccc(-c2cccc(C(=O)N3CCOCC3)c2)cn1,/,0,/,/,/
CC1CCC(NS(=O)(=O)c2ccc(Cl)nc2)CC1 (centres undefined),8,1,2,1,2
CCOc1ccc(-c2nnc3ccc(SCC(=O)Nc4nc5ccc(C)cc5s4)nn23)cc1,14,2,-2,0,63*
COc1ccccc1-c1nc(S(=O)(=O)c2ccccc2)c(N2CCCCC2)o1,52*,-1,50,3,9
CCOC(=O)/C(=C/c1ccc(OC(=O)c2ccccc2)cc1)C(C)=O,77*,3,73,1,-1
CCOc1ccccc1N(CC(=O)Nc1ccc2c(c1)OCO2)S(C)(=O)=O,18,1,2,3,69*
Cc1cccc(N2CCN(c3ccc4cc(S(=O)(=O)N5CCCCC5)ccc4n3)CC2)c1C,-1,1,-2,1,-2
COc1ccc(-c2nc3cc(C)ccn3c2NC(=O)c2ccccc2OC)cc1,10,-2,11,1,53*
CCC(=O)NN1CCN(c2ccncc2S(=O)(=O)N2CCCCC2)CC1,-12,-1,-1,0,-2
Cc1cccc(Nc2n[nH]c(=S)s2)c1C,4,2,3,0,-2
COc1ccc(C/C(=N\O)c2ccc(OC)cc2)cc1,53*,4,35,1,3
O=[N+]([O-])c1ccc(/C=N/NC(=S)Nc2ccccc2C(F)(F)F)o1,7,5,5,4.2*,1
